Data taken from PubChem BioAssay AID1159580 (chemical genetic matrix, 2015).
Several values for one entry are separate records, joined by “and”; a condition that tells them apart may be missing. Identical values can stand only once. Out of some 5,500 compounds screened, about 2,000 (36%) were called active. Another 18% or so got no clear call; they are omitted. Cut-off read from the data, not from the text of the source: active = normalized growth mostly below about 0.91 (no sharp cut-off); inconclusive = no clear call, values can overlap the other calls; inactive = mostly above about 0.92. This is one part of the list.

Assay: chemical genetic growth profiling, strain panel (AID 1159580);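 note: tested at 20 µM; growth read once vehicle control cultures reached saturation at 30 °C; 1 = growth at the plate median or of vehicle wells; lower values mean less growth of the strain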
Settings: S. cerevisiae deletion strains, growth OD

Measured: normalized growth

COc1ccc2c(c1)OCc1c-2oc2cc(OC)ccc12
active: locus YAL021C, strain ccr4, stronger effect = lower value 0.901 | locus YAL026C, strain drs2, stronger effect = lower value 0.764 | locus YAL030W, strain snc1, stronger effect = lower value 0.919 | locus YBL061C, strain skt5, stronger effect = lower value 0.864 | locus YBR009C, strain hhf1, stronger effect = lower value 0.737 | locus YBR023C, strain chs3, stronger effect = lower value 0.862 | locus YBR231C, strain swc5, stronger effect = lower value 0.909 | locus YBR279W, strain paf1, stronger effect = lower value 0.894 | locus YCL011C, strain gbp2, stronger effect = lower value 0.792 | locus YCL016C, strain dcc1, stronger effect = lower value 0.858 | locus YDR137W, strain rgp1, stronger effect = lower value 0.415 | locus YDR159W, strain sac3, stronger effect = lower value 0.724 | locus YDR297W, strain sur2, stronger effect = lower value 0.894 | locus YDR335W, strain msn5, stronger effect = lower value 0.857 | locus YDR392W, strain spt3, stronger effect = lower value 0.162 | locus YEL003W, strain gim4, stronger effect = lower value 0.806 | locus YEL061C, strain CIN8 (second series), stronger effect = lower value 0.777 | locus YEL061C, strain CIN8, stronger effect = lower value 0.666 | locus YER015W, strain faa2, stronger effect = lower value 0.9 | locus YER016W, strain bim1, stronger effect = lower value 0.87 | locus YER111C, strain swi4, stronger effect = lower value 0.84 | locus YER155C, strain BEM2 (second series), stronger effect = lower value 0.505 | locus YGL173C, strain kem1, stronger effect = lower value 0.851 | locus YGL240W, strain doc1, stronger effect = lower value 0.756 | locus YGL248W, strain PDE1, stronger effect = lower value 0.84 | locus YGL253W, strain hxk2, stronger effect = lower value 0.866 | locus YHR027C, strain rpn1, stronger effect = lower value 0.916 | locus YHR129C, strain ARP1, stronger effect = lower value 0.779 | locus YHR142W, strain chs7, stronger effect = lower value 0.659 | locus YIL066C, strain RNR3, stronger effect = lower value 0.745 | locus YJL095W, strain BCK1 (second series), stronger effect = lower value 0.761 | locus YJL129C, strain trk1, stronger effect = lower value 0.839 | locus YJL164C, strain tpk1, stronger effect = lower value 0.79 | locus YJL166W, strain qcr8, stronger effect = lower value 0.779 | locus YKL160W, strain elf1, stronger effect = lower value 0.748 | locus YKR001C, strain vps1, stronger effect = lower value 0.777 | locus YLL001W, strain dnm1, stronger effect = lower value 0.871 | locus YLR027C, strain aat2, stronger effect = lower value 0.8 | locus YLR039C, strain RIC1, stronger effect = lower value 0.446 | locus YLR221C, strain rsa3, stronger effect = lower value 0.762 | locus YLR258W, strain gsy2, stronger effect = lower value 0.895 | locus YLR262C, strain YPT6 (second series), stronger effect = lower value 0.387 | locus YLR262C, strain YPT6, stronger effect = lower value 0.505 | locus YLR320W, strain mms22, stronger effect = lower value 0.625 | locus YLR342W, strain FKS1, stronger effect = lower value 0.73 | locus YML120C, strain ndi1, stronger effect = lower value 0.842 | locus YMR058W, strain fet3, stronger effect = lower value 0.699 | locus YMR125W, strain sto1, stronger effect = lower value 0.877 | locus YMR205C, strain PFK2, stronger effect = lower value 0.694 | locus YMR231W, strain pep5, stronger effect = lower value 0.912 | locus YNL071W, strain lat1, stronger effect = lower value 0.502 | locus YNL307C, strain MCK1, stronger effect = lower value 0.858 | locus YNL322C, strain KRE1, stronger effect = lower value 0.874 | locus YOR070C, strain gyp1, stronger effect = lower value 0.836 | locus YOR083W, strain WHI5, stronger effect = lower value 0.812 | locus YOR106W, strain vam3, stronger effect = lower value 0.822 | locus YOR184W, strain ser1, stronger effect = lower value 0.821 | locus YOR265W, strain rbl2, stronger effect = lower value 0.928 | locus YOR270C, strain vph1, stronger effect = lower value 0.476 | locus YOR290C, strain snf2, stronger effect = lower value 0.834 | locus YPL051W, strain arl3, stronger effect = lower value 0.677 | locus YPL078C, strain atp4, stronger effect = lower value 0.764 | locus YPL240C, strain hsp82, stronger effect = lower value 0.915
0.542 (active) and 0.952 (inactive): locus YJL095W, strain BCK1, stronger effect = lower value
inactive: locus YBR021W, strain FUR4, stronger effect = lower value 0.946 | locus YBR171W, strain sec66, stronger effect = lower value 0.973 | locus YBR229C, strain ROT2, stronger effect = lower value 0.997 | locus YCL029C, strain bik1, stronger effect = lower value 1 | locus YCL069W, strain vba3, stronger effect = lower value 0.945 | locus YCR088W, strain abp1, stronger effect = lower value 0.945 | locus YDL005C, strain med2, stronger effect = lower value 1.02 | locus YDL035C, strain GPR1, stronger effect = lower value 0.955 | locus YDL040C, strain nat1, stronger effect = lower value 0.988 | locus YDL101C, strain DUN1, stronger effect = lower value 0.915 | locus YDL134C, strain PPH21, stronger effect = lower value 0.908 | locus YDL185W, strain tfp1, stronger effect = lower value 1.05 | locus YDL192W, strain arf1, stronger effect = lower value 1.01 | locus YDR001C, strain nth1, stronger effect = lower value 0.989 | locus YDR069C, strain doa4, stronger effect = lower value 0.959 | locus YDR101C, strain arx1, stronger effect = lower value 0.997 | locus YDR150W, strain NUM1, stronger effect = lower value 0.991 | locus YDR162C, strain NBP2, stronger effect = lower value 0.872 | locus YDR195W, strain ref2 1.08 | locus YDR318W, strain mcm21, stronger effect = lower value 0.988 | locus YDR334W, strain swr1, stronger effect = lower value 1.01 | locus YDR388W, stronger effect = lower value 1 | locus YDR502C, strain sam2, stronger effect = lower value 0.985 | locus YEL037C, strain rad23, stronger effect = lower value 0.986 | locus YER110C, stronger effect = lower value 0.995 | locus YER155C, strain BEM2, stronger effect = lower value 0.941 | locus YFR010W, strain ubp6, stronger effect = lower value 0.942 | locus YGL078C, strain dbp3, stronger effect = lower value 1.03 | locus YGL086W, strain mad1, stronger effect = lower value 0.947 | locus YGL167C, strain pmr1, stronger effect = lower value 0.977 | locus YGL227W, strain vid30, stronger effect = lower value 0.935 | locus YGR078C, strain PAC10, stronger effect = lower value 0.943 | locus YGR135W, strain pre9, stronger effect = lower value 1.01 | locus YGR252W, strain gcn5, stronger effect = lower value 0.967 | locus YHR013C, strain ard1, stronger effect = lower value 0.975 | locus YHR030C, strain SLT2, stronger effect = lower value 0.966 | locus YHR079C, strain IRE1 (second series), stronger effect = lower value 1 | locus YHR079C, strain IRE1, stronger effect = lower value 0.951 | locus YHR094C, strain hxt1, stronger effect = lower value 1.02 | locus YHR200W, strain rpn10, stronger effect = lower value 1.01 | locus YIL073C, strain SPO22, stronger effect = lower value 1.18 | locus YIL125W, strain kgd1, stronger effect = lower value 0.996 | locus YIR030C, strain dcg1, stronger effect = lower value 1 | locus YJL092W, strain hpr5, stronger effect = lower value 0.943 | locus YJL115W, strain asf1, stronger effect = lower value 0.995 | locus YJL134W, strain LCB3, stronger effect = lower value 1.01 | locus YJL154C, strain vps35, stronger effect = lower value 1 | locus YJL168C, strain set2, stronger effect = lower value 1.01 | locus YJR043C, strain POL32, stronger effect = lower value 0.953 | locus YJR066W, strain TOR1, stronger effect = lower value 0.876 | locus YJR075W, strain HOC1, stronger effect = lower value 0.898 | locus YKL009W, strain mrt4, stronger effect = lower value 1.02 | locus YKL068W, stronger effect = lower value 1.01 | locus YKL085W, strain MDH1 (second series), stronger effect = lower value 0.984 | locus YKL085W, strain MDH1, stronger effect = lower value 0.984 | locus YKL190W, strain CNB1, stronger effect = lower value 1 | locus YKR026C, strain gcn3, stronger effect = lower value 0.988 | locus YKR091W, strain srl3, stronger effect = lower value 0.987 | locus YLL041C, strain sdh2, stronger effect = lower value 0.972 | locus YLR058C, strain SHM2, stronger effect = lower value 0.936 | locus YLR102C, strain apc9, stronger effect = lower value 1.01 | locus YLR113W, strain HOG1, stronger effect = lower value 0.928 | locus YLR268W, strain sec22, stronger effect = lower value 0.966 | locus YLR330W, strain CHS5, stronger effect = lower value 0.929 | locus YLR342W, strain FKS1 (second series), stronger effect = lower value 0.796 | locus YLR357W, strain rsc2, stronger effect = lower value 0.909 | locus YLR370C, strain arc18, stronger effect = lower value 0.94 | locus YLR371W, strain rom2, stronger effect = lower value 1.01 | locus YLR384C, strain iki3, stronger effect = lower value 1.01 | locus YLR418C, strain cdc73, stronger effect = lower value 0.901 | locus YML016C, strain PPZ1, stronger effect = lower value 0.978 | locus YML032C, strain rad52, stronger effect = lower value 0.959 | locus YML124C, strain tub3, stronger effect = lower value 1.01 | locus YMR078C, strain ctf18, stronger effect = lower value 1.01 | locus YMR129W, stronger effect = lower value 0.985 | locus YMR223W, strain ubp8, stronger effect = lower value 1.01 | locus YMR263W, strain SAP30, stronger effect = lower value 0.954 | locus YMR307W, strain GAS1, stronger effect = lower value 1 | locus YNL067W, strain RPL9B, stronger effect = lower value 0.92 | locus YNL153C, strain GIM3, stronger effect = lower value 0.968 | locus YNL183C, strain NPR1, stronger effect = lower value 0.888 | locus YNL209W, strain ssb2, stronger effect = lower value 0.965 | locus YNL233W, strain BNI4, stronger effect = lower value 0.9 | locus YNL248C, strain rpa49, stronger effect = lower value 0.894 | locus YNL250W, strain rad50, stronger effect = lower value 1.03 | locus YNL271C, strain bni1, stronger effect = lower value 1.01 | locus YNL298W, strain CLA4, stronger effect = lower value 1.03 | locus YNL322C, strain KRE1 (second series), stronger effect = lower value 0.955 | locus YNR049C, strain mso1, stronger effect = lower value 1 | locus YNR052C, strain pop2, stronger effect = lower value 1.02 | locus YOL012C, strain htz1 0.977 | locus YOL147C, strain pex11, stronger effect = lower value 1.01 | locus YOR001W, strain rrp6, stronger effect = lower value 0.896 | locus YOR061W, strain CKA2, stronger effect = lower value 1 | locus YOR069W, strain VPS5, stronger effect = lower value 0.956 | locus YOR080W, strain dia2, stronger effect = lower value 1 | locus YOR136W, strain idh2, stronger effect = lower value 1 | locus YOR144C, strain elg1, stronger effect = lower value 0.991 | locus YOR231W, strain MKK1, stronger effect = lower value 0.938 | locus YOR316C, strain cot1, stronger effect = lower value 1.02 | locus YPL106C, strain sse1, stronger effect = lower value 0.969 | locus YPL256C, strain CLN2, stronger effect = lower value 0.95 | locus YPR119W, strain clb2, stronger effect = lower value 0.998 | locus YPR141C, strain kar3, stronger effect = lower value 1.03 | locus YPR163C, strain tif3, stronger effect = lower value 1 | locus YPR167C, strain met16, stronger effect = lower value 0.992 | strain wtn01, stronger effect = lower value 0.983
